Each structure is given as a SMILES string. Results filed as inconclusive are left out. Where a call stands in place of a potency, no number is given. Activity calls are given as the source filed them. Calls come from the whole dose curve; as a rule, active = well fitted cell-killing curve with a large enough effect; inconclusive = small, poorly fitted or top-dose-only effect; inactive = flat fitted curve, though single readings scatter.
Potency is the fitted concentration of half-maximal effect.

This test can be described thus: Cell Viability - LYMP2-011 (AID 969). Note: nearly all actives have a fitted effect of over 60% in size. The settings on record: LYMP2-011 lymphoblastoid cells viability; series mostly up to 92.2 µM. From the text:
NIH Chemical Genomics Center [NCGC]
NIH Molecular Libraries Screening Centers Network [MLSCN]
National Institutes of Environmental Health Sciences [NIEHS]
National Toxicology Program [NTP]
We have developed a 1536-well cell-based assay for quantitative high throughput screening (qHTS) against a number of cell lines to determine in vitro cytotoxicity of small molecules. This particular assay uses a human lymphoblastoid cell line (LYMP2-011) purchased from Coriell Institute for Medical Research.
NCGC Assay Protocol Summary:
The CellTiter-Glo luminescent cell viability assay (Promega) is a homogeneous method to measure the number of viable cells in culture. The end point readout of this assay is based on quantitation of intracellular ATP, an indicator of metabolic activity, using the luciferase reaction. Luciferase catalyzes the oxidation of beetle Luciferin to oxyluciferin and light in the presence of ATP. The luminescent signal is proportional to amount of ATP present.
Using the CellTiter-Glo luminescent cell viability assay, the amount of cellular ATP was measured in the lymphoblastoid cell line with complete culture medium following compound treatment for 24 hours. The assay was performed in opaque white Kalypsys 1536-well plates. In the screen, tetraoctylammonium bromide was used as positive control. Library compounds were measured for their ability to cause acute toxicity in the cell line, as reflected by a decrease in intracellular ATP levels, in a concentration-dependent manner. […] AC50 values were determined from concentration-response data modeled with the standard Hill equation.
qHTS protocol for CellTiter Glo lymphoblastoid cellular assay
[Step] [Parameter] [Value] [Description]
1. Reagent; 5 uL; 2500 lymphoblastoid cells/well
2. Time; 5 hr; 37 C incubation
4. Controls; 23 nL; Tetraoctylammonium bromide 6.4pM to 92 uM
5. Time; 24 hr; 37 C incubation
6. Reagent; 5 uL; CellTiter Glo reagent
7. Time; 30 min; Room Temperature
8. Detection; Luminescence; Viewlux plate reader
Keywords: cell viability, cytotoxicity, lymphoblastoid cell line, luminescence, NTPHTS, NTPHTS_NCGC, NIEHS, DSSTox, MLSMR, MLSCN, NIH Roadmap, qHTS, NCGC
For the compound `CN(C)CCC(c1ccccc1)c1ccccn1` (stereo not drawn), the Potency entry was “inactive”.

On to `CC(=O)c1ccc(S(=O)(=O)NC(=O)NC2CCCCC2)cc1`, for which the Potency entry is “inactive”.

Take `CCn1cc(C(=O)O)c(=O)c2ccc(C)nc21`: the Potency result was “inactive”.

`O=c1c(O)c(-c2ccc(O)cc2)oc2cc(O)cc(O)c12`: the Potency entry was “inactive”.

For `CCCNC(=O)NS(=O)(=O)c1ccc(Cl)cc1`, the Potency entry is “inactive”.

Consider `CC/C(=C(\c1ccccc1)c1ccc(OCCN(C)C)cc1)c1ccccc1`, for which the Potency is 50.1 µM (active).

As for `O=c1c(-c2ccc(O)cc2)coc2cc(O)ccc12`, the Potency entry was “inactive”.

`O=C1NC(=O)C(c2ccccc2)(c2ccccc2)N1`: the Potency result was “inactive”.

Consider `O=c1[nH]cnc2c1ncn2[C@H]1CC[C@@H](CO)O1`, for which the Potency result is “inactive”.

Regarding `CCCCC1C(=O)N(c2ccccc2)N(c2ccccc2)C1=O`, the Potency entry was “inactive”.

For the compound `CC(=O)O[C@]1(C(C)=O)CC[C@H]2[C@@H]3C=C(Cl)C4=CC(=O)[C@@H]5C[C@@H]5[C@]4(C)[C@H]3CC[C@@]21C`, the Potency entry was “inactive”.

Regarding `CC1=C(/C=C/C(C)=C/C=C/C(C)=C/C(=O)Nc2ccc(O)cc2)C(C)(C)CCC1`, the Potency is 63.1 µM (active).

With `O=C(O)Cc1cccc2ccccc12`, the Potency entry was “inactive”.

The values above are taken from PubChem BioAssay (NCATS).
